The structures appear in SMILES notation. Values joined by “and” are separate entries in the source; they are usually repeats but may differ in a detail not shown here. Identical values can stand only once. Records with an inconclusive call do not appear. Where a call stands in place of a potency, no number is given. Active and inactive are the calls of the source. Calls come from the whole dose curve; as a rule, active = well fitted cell-killing curve with a large enough effect; inconclusive = small, poorly fitted or top-dose-only effect; inactive = flat fitted curve, though single readings scatter.
Potency is the fitted concentration of half-maximal effect.

This experiment in a line: Cellular viability qHTS for adrenocortical cancer (ACC) cell line NCI-H295R (AID 1963990). Note: nearly all actives have a fitted effect of over 60% in size. The following applies: CellTiter-Glo ATP luminescence, 48 h; series mostly up to 46.1 µM. The method, boiled down: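 Readout: CellTiter-Glo luminescence, 20 min RT. Exposure: 48 h, 37C/5% CO2. Cells: NCI-H295R, ITS-DMEM serum-free. Range: up to 46 uM. Analysis: 4PL fit, IC50 plus efficacy.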
(qHTS replaces the single test concentration by a dilution series.)
Take `OCCOCCN1CCN(C(c2ccccc2)c2ccc(Cl)cc2)CC1` (stereo unspecified): the Potency entry is “inactive”.
Take `CCc1cc(Nc2nccc(-c3c(-c4ccc(OC)c(C(=O)Nc5c(F)cccc5F)c4)nc4ccccn34)n2)c(OC)cc1N1CCC(N2CCN(S(C)(=O)=O)CC2)CC1`: the Potency result was “inactive”.
In the case of `Nc1ncnc2c1c(COc1cccc(Cl)c1)nn2C1CCOCC1` it was “inactive”.
In the case of `O=C1CC[C@H](N2Cc3c(OCc4ccc(CN5CCOCC5)cc4)cccc3C2=O)C(=O)N1` it was “inactive”.
For the molecule `C[C@H]1[C@H](C)CC[C@]2(C(=O)O)CC[C@]3(C)C(=CC[C@@H]4[C@@]5(C)C[C@@H](O)[C@H](O)[C@@](C)(CO)[C@@H]5CC[C@]43C)[C@H]12`, the Potency entry is “inactive”.
Consider `N#Cc1ccc(Oc2ccc3c(c2)COB3O)cc1`, for which the Potency entry is “inactive”.
As to `Cc1c2oc3c(C)ccc(C(=O)N[C@@H]4C(=O)N[C@H](C(C)C)C(=O)N5CCC[C@H]5C(=O)N(C)CC(=O)N(C)[C@@H](C(C)C)C(=O)O[C@@H]4C)c3nc-2c(C(=O)N[C@@H]2C(=O)N[C@H](C(C)C)C(=O)N3CCC[C@H]3C(=O)N(C)CC(=O)N(C)[C@@H](C(C)C)C(=O)O[C@@H]2C)c(N)c1=O`, the Potency is 0.0517 µM (active).
`CC(=O)N1CCC(Nc2cc(C(=O)NC[C@H](O)CN3CCc4ccccc4C3)ncn2)CC1`: the Potency entry was “inactive”.
Under `CCCOC(C(=O)OC1CCN(C)CC1)(c1ccccc1)c1ccccc1` stands 23.1 µM (active).
In the case of `CCCCOc1cc(C(=O)NCCN(CC)CC)c2ccccc2n1` it was 20.6 µM (active).
For `CCOC(=O)c1c(N)sc2c1CCN(Cc1ccccc1)C2`, the Potency result was “inactive”.
In the case of `CCCSS/C(CCO)=C(\C)N(C=O)Cc1cnc(C)nc1N` it was 9.2 µM (active).
Under `O=C1Nc2ccccc2C1(c1ccc(O)cc1)c1ccc(O)cc1` stands “inactive”; under `CCN(CC)CCCN(c1ccccc1)C1Cc2ccccc2C1`, 25.9 µM (active); under `O=C(Nc1ccc(S(=O)(=O)N2CCOCC2)cc1)c1cc(Cl)ccc1NS(=O)(=O)c1ccc(Cl)s1`, 20.6 µM (active) and 25.1 µM (active).
Consider `CCCCCCOc1ccccc1C(N)=O`, for which the Potency result was “inactive”.
In the case of `Cn1ncnc1[C@H]1c2n[nH]c(=O)c3cc(F)cc(c23)N[C@@H]1c1ccc(F)cc1` it was “inactive”; in that of `C/C=C(/C(=C/C)c1ccc(OC(C)=O)cc1)c1ccc(OC(C)=O)cc1`, 23.1 µM (active); in that of `O=C(c1ccc(F)cc1)C1CCN(CCn2c(=S)[nH]c3ccccc3c2=O)CC1`, “inactive”.
For `O=C(Nc1ccccc1)OCC(CN1CCCCC1)OC(=O)Nc1ccccc1` (stereo unspecified), the Potency is 23.1 µM (active).
Regarding `Cc1cc(O)c2ccccc2c1O`, the Potency was 20.6 µM (active).
In the case of `C=CC[N+]1([C@H]2C[C@H]3[C@@H]4CC[C@H]5C[C@H](O)[C@@H](N6CCOCC6)C[C@]5(C)[C@H]4CC[C@]3(C)[C@H]2OC(C)=O)CCCC1`, the Potency result was “inactive”.
`COc1ccc2cc(CCC(C)=O)ccc2c1`: the Potency result is “inactive”.
Turning to `OCCOc1ccc(/C(=C(/CCCl)c2ccccc2)c2ccccc2)cc1`, the Potency was 25.1 µM (active).
Under `CN1C(=O)[C@@H](NC(=O)c2cc(Cc3ccccc3)on2)COc2ccccc21` stands “inactive”; under `Nc1nccc(-c2c(-c3ccc(F)cc3)ncn2C2CCCCC2)n1`, “inactive”.

The values above are taken from PubChem BioAssay (NCATS).
